# In paper PMC11062922 (Nature Chemical Biology, 2023):
# Like-named read-outs stand apart in the source and are kept apart here.
# How the values were obtained:
# Parameters in all cases: species or system human, MV4-11 + K-562 + COLO205 + SK-N-BE2 + OVCAR-8
# ADCK3 = conditions: read-out: apparent Kd, n = 1
# DHCR24 = conditions: read-out: apparent Kd; compound concentrations:100 nM and 1000 nM (sheet 'Samples'); n = 1
# DJA1 = test system: T1, DJA1; conditions: read-out: apparent Kd, n = 1
# T1 construct: gene DNAJA1
# ERBB3 = conditions: read-out: apparent Kd; compound concentrations:100 nM and 1000 nM (sheet 'Samples'); n = 1
# PI4KA = conditions: read-out: apparent Kd; compound concentrations:100 nM and 1000 nM (sheet 'Samples'); n = 1
# PI4KB = conditions: read-out: apparent Kd; compound concentrations:100 nM and 1000 nM (sheet 'Samples'); n = 1
# PIK3C2A = conditions: read-out: apparent Kd; compound concentrations:100 nM and 1000 nM (sheet 'Samples'); n = 1
# PIK3C2B = conditions: read-out: apparent Kd; compound concentrations:100 nM and 1000 nM (sheet 'Samples'); n = 1
# PIK3CA = conditions: read-out: apparent Kd; compound concentrations:100 nM and 1000 nM (sheet 'Samples'); n = 1
# PIK3CB = conditions: read-out: apparent Kd; compound concentrations:100 nM and 1000 nM (sheet 'Samples'); n = 1
# PIK3CD = conditions: read-out: apparent Kd, n = 1
# PRKDC = conditions: read-out: apparent Kd; compound concentrations:100 nM and 1000 nM (sheet 'Samples'); n = 1
# ADCK1 = conditions: read-out: apparent Kd, compound concentrations: 100 nM and 1000 nM (sheet 'Samples'), n = 1
# CAMK4 = conditions: read-out: apparent Kd; compound concentrations: 100 nM and 1000 nM (sheet 'Samples'), CATDS: 0.15107138054909999; n = 1
# FLT3 = conditions: read-out: apparent Kd; compound concentrations: 100 nM and 1000 nM (sheet 'Samples'), CATDS: 0.830735386752396; n = 1
# MAP2K2 = conditions: read-out: apparent Kd; compound concentrations: 100 nM and 1000 nM (sheet 'Samples'), CATDS: 0.139234608718731; n = 1
# PDGFRB = conditions: read-out: apparent Kd; compound concentrations: 100 nM and 1000 nM (sheet 'Samples'), CATDS: 0.32052418925239901; n = 1
# GALK1 = conditions: read-out: apparent Kd; compound concentrations: 100 nM and 1000 nM (sheet 'Samples'), CATDS: 0.119899430557505; n = 1
# MAPK14 = conditions: read-out: apparent Kd, compound concentrations: 100 nM and 1000 nM (sheet 'Samples'), n = 1
# MAPK1 = conditions: read-out: apparent Kd; compound concentrations: 100 nM and 1000 nM (sheet 'Samples'), CATDS: 0.12427254642557201; n = 1
# PIM2 = conditions: read-out: apparent Kd; compound concentrations: 100 nM and 1000 nM (sheet 'Samples'), CATDS: 0.117779820663657; n = 1
# STK16 = conditions: read-out: apparent Kd, compound concentrations: 100 nM and 1000 nM (sheet 'Samples'), n = 1
# CLK1 = conditions: read-out: apparent Kd; compound concentrations: 100 nM and 1000 nM (sheet 'Samples'), CATDS: 0.119172303588979; n = 1
# CLK2 = conditions: read-out: apparent Kd; compound concentrations: 100 nM and 1000 nM (sheet 'Samples'), CATDS: 0.34791334092069898; n = 1
# CLK4 = conditions: read-out: apparent Kd; compound concentrations: 100 nM and 1000 nM (sheet 'Samples'), CATDS: 0.107849742816713; n = 1
# NQO2 = conditions: read-out: apparent Kd; compound concentrations: 100 nM and 1000 nM (sheet 'Samples'), CATDS: 8.1973384609640695E-2; n = 1
# PIP4K2C = conditions: read-out: apparent Kd; compound concentrations: 100 nM and 1000 nM (sheet 'Samples'), CATDS: 7.6274821078241906E-2; n = 1
# TESK2 = conditions: read-out: apparent Kd; compound concentrations: 100 nM and 1000 nM (sheet 'Samples'), CATDS: 7.0727879355670806E-2; n = 1
# TGFBR2 = conditions: read-out: apparent Kd; compound concentrations: 100 nM and 1000 nM (sheet 'Samples'), CATDS: 7.2410579705908001E-2; n = 1
# BMPR2 = conditions: read-out: apparent Kd; compound concentrations: 100 nM and 1000 nM (sheet 'Samples'), CATDS: 0.122163431962668; n = 1
# CSNK1A1 = conditions: read-out: apparent Kd; compound concentrations: 100 nM and 1000 nM (sheet 'Samples'), CATDS: 0.24698540566434601; n = 1
# CSNK1D = conditions: read-out: apparent Kd; compound concentrations: 100 nM and 1000 nM (sheet 'Samples'), CATDS: 0.25978966817559301; n = 1
# CSNK1E = conditions: read-out: apparent Kd; compound concentrations: 100 nM and 1000 nM (sheet 'Samples'), CATDS: 0.174355768455381; n = 1
# PKN2 = conditions: read-out: apparent Kd; compound concentrations: 100 nM and 1000 nM (sheet 'Samples'), CATDS: 0.12366746425094501; n = 1
# [1] = compound concentrations:100 nM and 1000 nM (sheet 'Samples')
structure (smiles),measurement,setting,value
Nc1nc(-c2ccc3c(N)n[nH]c3c2)cc(N2CCC[C@@H](C(=O)Nc3ccccc3)C2)n1.Nc1nc(-c2ccc3c(N)n[nH]c3c2)cc(N2CCC[C@@H](C(=O)Nc3ccccc3)C2)n1.O=C(O)C(F)(F)F.O=C(O)C(F)(F)F [GSK2288359A],potency estimated from few doses,ADCK3; [1],1.1 µM
COc1ccc(-c2cc3c(C)nc(N)nc3n([C@H]3CC[C@H](OCCO)CC3)c2=O)cn1 [PFE-PKIS_29],potency estimated from few doses,ADCK3; [1],1.46 µM
same,potency estimated from few doses,DHCR24,1.75 µM
same,potency estimated from few doses,DJA1; [1],1.96 µM
same,potency estimated from few doses,ERBB3,0.453 µM
same,potency estimated from few doses,PI4KA,0.0615 µM
same,potency estimated from few doses,PI4KB,0.702 µM
same,potency estimated from few doses,PIK3C2A,0.999 µM
same,potency estimated from few doses,PIK3C2B,0.0349 µM
same,potency estimated from few doses,PIK3CA,0.00127 µM
same,potency estimated from few doses,PIK3CB,0.0103 µM
same,potency estimated from few doses,PIK3CD; [1],0.00067 µM
same,potency estimated from few doses,PRKDC,0.817 µM
COc1cc(Nc2ncc(-c3ccccc3)o2)cc(OC)c1 [GW631581B],potency estimated from few doses,ADCK1; CATDS: 0.14545775949077999,1.65 µM
same,potency estimated from few doses,CAMK4,1.41 µM
same,potency estimated from few doses,FLT3,0.00816 µM
same,potency estimated from few doses,MAP2K2,2.01 µM
same,potency estimated from few doses,PDGFRB,0.0854 µM
Cc1ccc(NC(=O)c2ccnc(N3CCN(C)CC3)c2)cc1-c1ccc(C(=O)NCC2CC2)cc1 [GW775604X],potency estimated from few doses,"ADCK3; compound concentrations: 100 nM and 1000 nM (sheet 'Samples'), CATDS: 0.117650755909267",1.66 µM
same,potency estimated from few doses,GALK1,1.57 µM
same,potency estimated from few doses,MAPK14; CATDS: 0.15490410585255601,0.84 µM
same,potency estimated from few doses,MAPK1,1.43 µM
same,potency estimated from few doses,"PIK3CD; compound concentrations: 100 nM and 1000 nM (sheet 'Samples'), CATDS: 0.661841764967533",0.059 µM
same,potency estimated from few doses,PIM2,1.65 µM
same,potency estimated from few doses,STK16; CATDS: 0.13061388910889801,1.25 µM
CCOc1ccc2c(-c3ccnc(Nc4cc(OC)cc(C(F)(F)F)c4)n3)cnn2n1 [GW807982X_KCGS],potency estimated from few doses,ADCK1; CATDS: 7.5755485484616303E-2,1.8 µM
same,potency estimated from few doses,CLK1,0.672 µM
same,potency estimated from few doses,CLK2,0.132 µM
same,potency estimated from few doses,CLK4,0.811 µM
same,potency estimated from few doses,"DJA1; compound concentrations: 100 nM and 1000 nM (sheet 'Samples'), CATDS: 8.1274220944096601E-2",1.5 µM
same,potency estimated from few doses,MAPK14; CATDS: 9.4734585023085197E-2,1.05 µM
same,potency estimated from few doses,NQO2,1.47 µM
same,potency estimated from few doses,PIP4K2C,1.76 µM
same,potency estimated from few doses,STK16; CATDS: 8.9736368471695804E-2,1.19 µM
same,potency estimated from few doses,TESK2,2.18 µM
same,potency estimated from few doses,TGFBR2,2.04 µM
Cc1cc(C)c2c(n1)sc1c(N)ncnc12 [RO4241967-000],potency estimated from few doses,"ADCK3; compound concentrations: 100 nM and 1000 nM (sheet 'Samples'), CATDS: 0.164080926877189",0.987 µM
same,potency estimated from few doses,BMPR2,2.21 µM
same,potency estimated from few doses,CSNK1A1,0.453 µM
same,potency estimated from few doses,CSNK1D,0.417 µM
same,potency estimated from few doses,CSNK1E,0.864 µM
same,potency estimated from few doses,PKN2,2.12 µM
